The values below come from the supplement of paper PMC10127200.

What all share (assay): Euclidean distance of Cell Painting phenotypic profile (signed KS, 77 features) to DMSO centroid (dimensionless distance); 5 or 10 uM (library dependent); higher = stronger phenotypic change vs DMSO (phenoactivity)
Conditions in all cases: 48 h

In one experiment the test system is 786-O. The procedure, abridged:
(§1)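 Five cancer lines, together with a healthy fibroblast line, received library compounds for 48 h at a library-dependent 10 or 5 uM and 0.1% DMSO final. Harmony then derived 77 features from confocal 20X images (9 fields/well) of the stained cells, scoring each as a signed Kolmogorov-Smirnov statistic against same-plate vehicle wells. After plate-position correction, correlation weighting and replicate averaging at the top dose, phenoactivity was taken as each profile's Euclidean distance to the median vehicle profile.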

The next experiment concerns A549. The procedure, abridged: as §1
Another experiment concerns DU145. A digest of the protocol:
as §1

A further experiment has as its system FB. A digest of the protocol:
as §1

In the next experiment the test system is HEPG2. The procedure, abridged:
as §1

Another experiment has as its system OVCAR4. The procedure, abridged:
as §1

Structures can show the parent of a compound that is named as a salt.

In the case of `C=CCNC(N)=S` [Allylthiourea], the Euclidean distance with 786-O is 1.12; in the experiment on A549 it was 0.909; with DU145, 0.907; with FB, 0.873; in the experiment with HEPG2, 0.823; in the experiment on OVCAR4 it was 1.54.

Turning to `O=C(COc1ccc(C(=O)c2ccccc2)cc1)NC1CCN(Cc2ccccc2)CC1` [AdipoRon], the Euclidean distance in the experiment with 786-O was 0.958; with A549 it was 0.958; with DU145 it was 0.661; in the experiment on FB, 0.817; with HEPG2 it was 1.11; in the experiment on OVCAR4, 0.793.

On to `CC(C)(C)NCC(O)c1cc(O)cc(O)c1` (centres undefined) [Terbutaline Sulfate], for which the Euclidean distance with 786-O was determined as 1.21; in the experiment with A549, 0.707; in the experiment with DU145, 0.835; in the experiment on FB it was 1.27; in the experiment with HEPG2, 0.547; in the experiment on OVCAR4, 0.825.

As for `CCC[C@@H]1C[C@@H](C(=O)N[C@@H]([C@H]2O[C@H](SC)[C@H](O)[C@@H](O)[C@H]2O)[C@@H](C)O)N(C)C1` [Lincomycin Hydrochloride Monohydrate], the Euclidean distance in the experiment with 786-O was 0.425; in the experiment on A549 it was 0.311; in the experiment with DU145, 0.923; in the experiment with FB, 0.981; with HEPG2, 0.275; in the experiment with OVCAR4, 1.41.

On to `CC(=O)OCC1=C(C(=O)O)N2C(=O)[C@@H](NC(=O)CSC(=NC(C)C)NC(C)C)[C@H]2SC1` [Cefathiamidine], for which the Euclidean distance in the experiment with 786-O was 1.48; in the experiment with A549 it was 0.7; in the experiment with DU145, 1.41; in the experiment on FB it was 0.888; in the experiment with HEPG2, 0.62; with OVCAR4, 1.82.

As for `Cc1cc(C)nc(O)n1.O=C(Nc1ccc([N+](=O)[O-])cc1)Nc1ccc([N+](=O)[O-])cc1` [Nicarbazin], the Euclidean distance in the experiment with 786-O was determined as 1.37; in the experiment on A549 it was 1.24; in the experiment on DU145 it was 0.953; in the experiment on FB, 1.62; in the experiment on HEPG2, 0.833; in the experiment with OVCAR4, 1.15.

With `CN1C(=O)C(Cc2c[nH]c3ccccc23)NC1=S` (centres undefined) [Necrostatin-1], the Euclidean distance in the experiment on 786-O was determined as 1.05; in the experiment with A549, 1.61; with DU145 it was 1.1; with FB, 0.994; in the experiment on HEPG2 it was 0.953; with OVCAR4, 1.55.

For the compound `COc1cc(-c2cc(-c3cccc(O)c3)cnc2N)cc(OC)c1OC`, the Euclidean distance in the experiment with 786-O amounted to 2.06; in the experiment on A549 it was 2.24; in the experiment on DU145, 1.46; in the experiment on FB, 2.23; in the experiment with HEPG2 it was 1.93; with OVCAR4, 1.77.

In the case of `CCOc1cc2ncc(C#N)c(Nc3ccc(OCc4ccccn4)c(Cl)c3)c2cc1NC(=O)/C=C/CN(C)C` [Neratinib (HKI-272)], the Euclidean distance in the experiment with 786-O was 2.26; in the experiment with A549, 2.39; in the experiment on DU145, 2.02; in the experiment on FB, 4.01; in the experiment on HEPG2, 0.96; in the experiment on OVCAR4 it was 2.16.

For `NCCNc1ccc(NCCN)c2c1C(=O)c1ccncc1C2=O` [Pixantrone Maleate], the Euclidean distance with 786-O is 4.41; in the experiment on A549, 3.32; in the experiment on DU145, 3.46; in the experiment on FB it was 4.14; with HEPG2 it was 4.48; with OVCAR4, 3.49.

On to `N[C@H](Cc1ccccc1)C(=O)O` [D-Phenylalanine], for which the Euclidean distance in the experiment with 786-O came to 1.65; in the experiment on A549 it was 1.05; in the experiment with DU145, 0.814; in the experiment with FB, 0.864; in the experiment on HEPG2, 0.733; in the experiment on OVCAR4, 0.852.

For the compound `Nc1ccn([C@@H]2O[C@H](CO)[C@@H](O)[C@@H]2O)c(=O)n1` [Cytarabine], the Euclidean distance in the experiment on 786-O came out at 3.08; with A549, 2.79; in the experiment with DU145 it was 2.54; in the experiment on FB, 3.39; in the experiment on HEPG2, 2.79; in the experiment with OVCAR4, 3.15.

With `COC(=O)Nc1ccc(-c2nc(N3CCOCC3)c3cnn(C4CCN(C(=O)OC)CC4)c3n2)cc1`, the Euclidean distance turned out to be 1.52 in the experiment on 786-O; 2.8 with A549; 1.17 in the experiment on DU145; 2.27 in the experiment with FB; 1.92 in the experiment on HEPG2; 4 in the experiment with OVCAR4.

For the compound `O=c1sn(-c2cccc3ccccc23)c(=O)n1Cc1ccccc1` [Tideglusib], the Euclidean distance in the experiment with 786-O is 0.967; with A549 it was 0.321; with DU145, 0.768; in the experiment on FB it was 0.656; in the experiment on HEPG2, 0.456; in the experiment on OVCAR4, 1.14.

With `CN(C)CCC=C1c2ccccc2CCc2ccccc21` [Amitriptyline HCl], the Euclidean distance was determined as 1.34 in the experiment on 786-O; 1.54 in the experiment on A549; 1.54 with DU145; 1.52 with FB; 1.48 in the experiment with HEPG2; 1.99 in the experiment with OVCAR4.

As to `COc1ccc(NC(=O)c2ccc(C(=N)N(C)C)cc2)c(C(=O)Nc2ccc(Cl)cn2)c1` [Betrixaban], the Euclidean distance in the experiment on 786-O stood at 1.22; in the experiment with A549 it was 0.664; in the experiment on DU145, 0.647; in the experiment with FB, 0.875; with HEPG2, 0.841; in the experiment with OVCAR4, 0.904.

`Cc1ccc(-c2nc(N)nc3c2nnn3Cc2cccc(CO[C@H]3CCOC3)n2)o1`: the Euclidean distance with 786-O was 0.843; in the experiment with A549 it was 0.446; with DU145 it was 0.81; in the experiment on FB, 1.32; with HEPG2, 0.731; with OVCAR4 it was 0.627.

As for `NC(=O)[C@@H]1CC[C@@H]2CN1C(=O)N2OS(=O)(=O)O` [Avibactam sodium], the Euclidean distance in the experiment on 786-O worked out at 1.03; with A549, 0.85; in the experiment on DU145, 0.722; in the experiment with FB it was 0.925; in the experiment on HEPG2, 0.607; in the experiment on OVCAR4, 1.24.

As for `Cc1cccc(Oc2cnc(=O)[nH]c2)c1`, the Euclidean distance in the experiment on 786-O came to 1.47; with A549 it was 1.3; in the experiment with DU145, 1.39; in the experiment on FB, 1.47; in the experiment on HEPG2, 0.543; in the experiment on OVCAR4 it was 0.931.

`Nc1nc(N)c(N=O)c(OCC2CCCCC2)n1`: the Euclidean distance was 1.11 in the experiment on 786-O; 1.58 with A549; 0.998 with DU145; 1.01 in the experiment on FB; 0.792 in the experiment with HEPG2; 1.38 with OVCAR4.

Consider `CC1(C)OC[C@@H](COC(=O)CCc2ccc(OC[C@@H](O)CNCCNC(=O)N3CCOCC3)cc2)O1` [Landiolol hydrochloride], for which the Euclidean distance in the experiment with 786-O came out at 1.18; with A549 it was 0.835; with DU145 it was 1.25; in the experiment with FB it was 1.04; in the experiment with HEPG2, 0.692; in the experiment on OVCAR4 it was 1.25.

As to `CCCC(C(=O)OCCN(CC)CC)(c1ccccc1)c1ccccc1` [Proadifen HCl], the Euclidean distance was 1.14 with 786-O; 1.1 in the experiment with A549; 2.58 in the experiment with DU145; 1.59 in the experiment on FB; 1.89 in the experiment on HEPG2; 1.13 in the experiment on OVCAR4.

Consider `CN1CC2c3ccccc3Oc3ccc(Cl)cc3C2C1` (centres undefined) [Asenapine], for which the Euclidean distance worked out at 1.1 with 786-O; 0.811 in the experiment on A549; 0.805 with DU145; 1.19 with FB; 1.03 in the experiment with HEPG2; 0.94 with OVCAR4.

For the compound `NC(=O)N/N=C/c1ccc([N+](=O)[O-])o1` [Nitrofural], the Euclidean distance in the experiment on 786-O is 1.31; in the experiment with A549 it was 0.907; with DU145, 1.62; in the experiment on FB it was 1; in the experiment with HEPG2, 0.466; in the experiment with OVCAR4 it was 1.22.
